From PubChem BioAssay (Tox21)
Inconclusive results are not listed. Active and inactive are the calls of the source. Calls come from the whole dose curve; as a rule, active = well fitted curve in the direction sought with a large enough effect in the repeat runs; inconclusive = weak or mixed curves; inactive = no such curve, though single readings can be large; an effect the other way counts as inactive or inconclusive.

Experiments:
[1] = qHTS RealTime-Glo MT Cell Viability Assay in HEK293 cells - 32 hour (AID 1224868); note: top concentration of the series differs between compounds; nearly all actives have a fitted effect of over 50% in size
Outline: (§1)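 Reads taken at 0, 8, 16, 24, 32 and 40 h from the same wells. HEK293 cells (600/well) carried RealTime-Glo reagents from seeding, with compound added after a 5 h settle at 37 C.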

[2] = A CellTox Green Cytotoxicity Assay to monitor cytotoxicity in HEK293 cells - 0 hour (AID 1224869); note: nearly all actives have a fitted effect of over 50% in size
Outline: (§2)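 Seeding of HEK293 cells together with cytotoxicity dye preceded a 5 h incubation at 37 C/5% CO2. Test compounds in DMSO were then added and fluorescence monitored across 40 h.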

[3] = qHTS RealTime-Glo MT Cell Viability Assay in HepG2 cells - 40 hour (AID 1224870); note: nearly all actives have a fitted effect of over 50% in size
Outline: (§3)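 Real-time viability: cells seeded at 600 per well together with NanoLuc and cell-permeant prosubstrate, compounds added after 5 h incubation. Luminescence tracked at 0, 8, 16, 24, 32 and 40 h of exposure.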

[4] = A CellTox Green Cytotoxicity Assay to monitor cytotoxicity in HEK293 cells - 40 hour (AID 1224871); note: nearly all actives have a fitted effect of over 45% in size
Outline: as §2

[5] = qHTS RealTime-Glo MT Cell Viability Assay in HEK293 cells - 16 hour (AID 1224872); note: top concentration of the series differs between compounds; nearly all actives have a fitted effect of over 50% in size
Outline: as §1

[6] = qHTS RealTime-Glo MT Cell Viability Assay in HepG2 cells - 8 hour (AID 1224873); note: nearly all actives have a fitted effect of over 55% in size
Outline: as §3

[7] = qHTS RealTime-Glo MT Cell Viability Assay in HEK293 cells - 40 hour (AID 1224874); conditions: RealTime-Glo luminescence, stronger effect = lower value; note: nearly all actives have a fitted effect of over 50% in size
Outline: (§4)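 Tox21 screen in HEK293 using RealTime-Glo MT chemistry, with cells and reagent co-dispensed. Luminescence proportional to viable cell number was captured at intervals during 40 h compound exposure at 37 C.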

[8] = A CellTox Green Cytotoxicity Assay to monitor cytotoxicity in HEK293 cells - 24 hour (AID 1224875); note: series mostly up to about 77 µM; nearly all actives have a fitted effect of over 45% in size
Outline: as §2

[9] = qHTS RealTime-Glo MT Cell Viability Assay in HepG2 cells - 32 hour (AID 1224877); note: nearly all actives have a fitted effect of over 55% in size
Outline: (§5)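 HepG2 suspension premixed with RealTime-Glo reagents is plated at 600 cells per well and left 5 h at 37 C/5% CO2. Compounds in DMSO then go in, and bioluminescence reflecting viable cell number is recorded over 40 h.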

[10] = qHTS RealTime-Glo MT Cell Viability Assay in HEK293 cells - 0 hour (AID 1224880); note: top concentration of the series differs between compounds; nearly all actives have a fitted effect of over 45% in size
Outline: as §4

[11] = A CellTox Green Cytotoxicity Assay to monitor cytotoxicity in HEK293 cells - 32 hour (AID 1224881); note: nearly all actives have a fitted effect of over 40% in size
Outline: as §2

[12] = A CellTox Green Cytotoxicity Assay to monitor cytotoxicity in HepG2 cells - 0 hour (AID 1224882); note: nearly all actives have a fitted effect of over 35% in size
Outline: (§6)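 Nonlytic assay: viable cells exclude the dye, so fluorescence scales with cell death. HepG2 at 600 cells/well, compounds added after 5 h, signal read across 40 h.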

[13] = A CellTox Green Cytotoxicity Assay to monitor cytotoxicity in HEK293 cells - 8 hour (AID 1224884); note: nearly all actives have a fitted effect of over 35% in size
Outline: as §2

[14] = qHTS RealTime-Glo MT Cell Viability Assay in HepG2 cells - 16 hour (AID 1224885); note: nearly all actives have a fitted effect of over 50% in size
Outline: as §5

[15] = qHTS RealTime-Glo MT Cell Viability Assay in HEK293 cells - 24 hour (AID 1224886)
Outline: as §1

[16] = qHTS RealTime-Glo MT Cell Viability Assay in HEK293 cells - 8 hour (AID 1224887)
Outline: as §4

[17] = A CellTox Green Cytotoxicity Assay to monitor cytotoxicity in HepG2 cells - 24 hour (AID 1224878); note: nearly all actives have a fitted effect of over 45% in size
Outline: as §6

[18] = A CellTox Green Cytotoxicity Assay to monitor cytotoxicity in HepG2 cells - 40 hour (AID 1224879); note: nearly all actives have a fitted effect of over 40% in size
Outline: as §6

[19] = A CellTox Green Cytotoxicity Assay to monitor cytotoxicity in HepG2 cells - 32 hour (AID 1224883); note: nearly all actives have a fitted effect of over 50% in size
Outline: as §6

[20] = A CellTox Green Cytotoxicity Assay to monitor cytotoxicity in HepG2 cells - 16 hour (AID 1224876); note: nearly all actives have a fitted effect of over 45% in size
Outline: as §6
% is set by controls: 0 for no effect and ±100 for the full control effect.

C=CCON/C(CCC)=C1\C(=O)CC(C)(C)C(C(=O)OC)=C1O
inactive: outcome [1] | outcome [2] | outcome [3] | Potency [4] | outcome [5] | outcome [6] | max response [7] 3.04% | Potency [8] | outcome [9] | Potency [10] | Potency [11] | Potency [12] | Potency [13] | outcome [14] | outcome [15] | outcome [16]

N#CC1(N)CCCCC1
inactive: outcome [1] | outcome [2] | outcome [3] | Potency [4] | outcome [5] | outcome [6] | max response [7] 6.54% | Potency [8] | outcome [9] | Potency [17] | Potency [18] | Potency [10] | Potency [11] | Potency [12] | Potency [19] | outcome [14] | outcome [15] | outcome [16]

CC(=O)OC/C=C(/C)CCC=C(C)C
inactive: outcome [1] | outcome [2] | outcome [3] | Potency [4] | outcome [5] | outcome [6] | Potency [8] | Potency [20] | outcome [9] | Potency [17] | Potency [18] | Potency [10] | Potency [11] | Potency [12] | Potency [19] | Potency [13] | outcome [14] | outcome [15]

CCCCCCCC(=O)N(C)C
inactive: outcome [1] | outcome [2] | outcome [3] | Potency [4] | outcome [5] | outcome [6] | max response [7] 4.49% | Potency [8] | outcome [9] | Potency [10] | Potency [11] | Potency [12] | Potency [13] | outcome [14] | outcome [15] | outcome [16]

N=C(N)N1CCc2ccccc2C1
inactive: activity change, negative = cytotoxic [1] 0.854% [at 6.97 µM] | cytotoxicity [2] -7.02% [at 6.97 µM] | activity change, negative = cytotoxic [3] 0.674% [at 6.97 µM] | cytotoxicity increase [4] -5.28% [at 6.97 µM] | activity change, negative = cytotoxicity [5] 1.8% [at 6.97 µM] | viability change, negative = cytotoxic [6] 0.945% [at 6.97 µM] | activity change [8] -12.7% [at 6.97 µM, stronger effect = higher value] | activity change, negative = cytotoxic [9] 0.278% [at 6.97 µM] | cytotoxicity [17] -11.7% [at 6.97 µM] | cytotoxicity increase [18] -14.4% [at 6.97 µM] | activity change, negative = cytotoxicity [10] -0.804% [at 6.97 µM] | cytotoxicity increase [11] -11.6% [at 6.97 µM] | cytotoxicity increase [19] -12.5% [at 6.97 µM] | cytotoxicity increase [13] -15.6% [at 6.97 µM] | activity change, negative = cytotoxic [14] 0.556% [at 6.97 µM] | activity change, negative = cytotoxicity [15] 2.27% [at 6.97 µM] | activity change, negative = cytotoxicity [16] 2.38% [at 6.97 µM]

C[Si](C)(C)O[Si](O)(O)O
inactive: outcome [1] | outcome [2] | outcome [3] | Potency [4] | outcome [5] | max response [7] 0.476% | Potency [8] | Potency [20] | outcome [9] | Potency [17] | Potency [18] | Potency [10] | Potency [11] | Potency [12] | Potency [19] | Potency [13] | outcome [14] | outcome [15]

CCOC(=O)CN1CCCC1=O
inactive: outcome [1] | outcome [2] | outcome [3] | Potency [4] | outcome [5] | outcome [6] | Potency [8] | Potency [20] | outcome [9] | Potency [17] | Potency [18] | Potency [10] | Potency [11] | Potency [12] | Potency [19] | Potency [13] | outcome [14] | outcome [15] | outcome [16]

O=C[C@@H](O)[C@H](O)[C@H](O)CO
inactive: outcome [1] | outcome [2] | outcome [3] | Potency [4] | outcome [5] | max response [7] -1.95% | Potency [8] | Potency [20] | outcome [9] | Potency [17] | Potency [18] | Potency [10] | Potency [11] | Potency [12] | Potency [19] | Potency [13] | outcome [14] | outcome [15]

Cc1cc(C)c(C)c(C)c1
inactive: outcome [1] | outcome [2] | outcome [3] | Potency [4] | outcome [5] | outcome [6] | Potency [8] | Potency [20] | outcome [9] | Potency [17] | Potency [18] | Potency [10] | Potency [11] | Potency [12] | Potency [19] | Potency [13] | outcome [14] | outcome [15] | outcome [16]

COc1cc2nc(N3CCN(C(=O)C4CCCO4)CC3)nc(N)c2cc1OC (stereo not given)
inactive: outcome [1] | outcome [2] | outcome [3] | Potency [4] | outcome [5] | outcome [6] | Potency [8] | Potency [20] | outcome [9] | Potency [17] | Potency [10] | Potency [11] | Potency [12] | Potency [19] | Potency [13] | outcome [14] | outcome [15] | outcome [16]

CC(C)C(C)C
inactive: outcome [1] | outcome [2] | outcome [3] | Potency [4] | outcome [5] | max response [7] 5.69% | Potency [8] | Potency [20] | outcome [9] | Potency [17] | Potency [18] | Potency [10] | Potency [11] | Potency [12] | Potency [19] | Potency [13] | outcome [14] | outcome [15] | outcome [16]

CNC(=O)c1c(I)c(NC(C)=O)c(I)c(C(=O)O)c1I
inactive: outcome [1] | outcome [2] | outcome [3] | Potency [4] | outcome [5] | outcome [6] | Potency [8] | Potency [20] | outcome [9] | Potency [17] | Potency [18] | Potency [10] | Potency [11] | Potency [12] | Potency [19] | Potency [13] | outcome [14] | outcome [15] | outcome [16]

CCCc1ncc(C(=O)O)s1
inactive: outcome [1] | outcome [2] | outcome [3] | Potency [4] | outcome [5] | outcome [6] | Potency [8] | Potency [20] | outcome [9] | Potency [17] | Potency [18] | Potency [10] | Potency [11] | Potency [12] | Potency [19] | Potency [13] | outcome [14] | outcome [15]

CCOc1ccccc1OCCN[C@H](C)Cc1ccc(OC)c(S(N)(=O)=O)c1
inactive: outcome [1] | outcome [2] | outcome [3] | Potency [4] | outcome [5] | outcome [6] | Potency [8] | Potency [20] | outcome [9] | Potency [17] | Potency [18] | Potency [10] | Potency [11] | Potency [12] | Potency [19] | Potency [13] | outcome [14] | outcome [15]

COc1cc(S(N)(=O)=O)cc(C(=O)O)c1OC
inactive: outcome [1] | outcome [2] | outcome [3] | Potency [4] | outcome [5] | max response [7] 0.543% | Potency [8] | Potency [20] | outcome [9] | Potency [17] | Potency [18] | Potency [10] | Potency [11] | Potency [12] | Potency [19] | Potency [13] | outcome [14] | outcome [15] | outcome [16]
